Measured values from publication PMC4336329 (PLoS ONE, 2015).
Hit rate of the full screen: of about 310,000 compounds, about 14,000 (4.5%) showed an effect of 50% or more. Effects have a minus sign here. Only a selection was taken, and strong results are over-represented in it overall.

These molecules were tested against human ether-à-go-go-related gene (hERG) potassium channel (human, UniProt Q12809) (assay: primary screen, population patch clamp on CHO cells stably expressing hERG; higher = less effect of the substance).
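Also: peak tail current of the secondary pulse compared with the same well before compound.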

Chain of human ether-à-go-go-related gene (hERG) potassium channel (Q12809 whole entry, looked up): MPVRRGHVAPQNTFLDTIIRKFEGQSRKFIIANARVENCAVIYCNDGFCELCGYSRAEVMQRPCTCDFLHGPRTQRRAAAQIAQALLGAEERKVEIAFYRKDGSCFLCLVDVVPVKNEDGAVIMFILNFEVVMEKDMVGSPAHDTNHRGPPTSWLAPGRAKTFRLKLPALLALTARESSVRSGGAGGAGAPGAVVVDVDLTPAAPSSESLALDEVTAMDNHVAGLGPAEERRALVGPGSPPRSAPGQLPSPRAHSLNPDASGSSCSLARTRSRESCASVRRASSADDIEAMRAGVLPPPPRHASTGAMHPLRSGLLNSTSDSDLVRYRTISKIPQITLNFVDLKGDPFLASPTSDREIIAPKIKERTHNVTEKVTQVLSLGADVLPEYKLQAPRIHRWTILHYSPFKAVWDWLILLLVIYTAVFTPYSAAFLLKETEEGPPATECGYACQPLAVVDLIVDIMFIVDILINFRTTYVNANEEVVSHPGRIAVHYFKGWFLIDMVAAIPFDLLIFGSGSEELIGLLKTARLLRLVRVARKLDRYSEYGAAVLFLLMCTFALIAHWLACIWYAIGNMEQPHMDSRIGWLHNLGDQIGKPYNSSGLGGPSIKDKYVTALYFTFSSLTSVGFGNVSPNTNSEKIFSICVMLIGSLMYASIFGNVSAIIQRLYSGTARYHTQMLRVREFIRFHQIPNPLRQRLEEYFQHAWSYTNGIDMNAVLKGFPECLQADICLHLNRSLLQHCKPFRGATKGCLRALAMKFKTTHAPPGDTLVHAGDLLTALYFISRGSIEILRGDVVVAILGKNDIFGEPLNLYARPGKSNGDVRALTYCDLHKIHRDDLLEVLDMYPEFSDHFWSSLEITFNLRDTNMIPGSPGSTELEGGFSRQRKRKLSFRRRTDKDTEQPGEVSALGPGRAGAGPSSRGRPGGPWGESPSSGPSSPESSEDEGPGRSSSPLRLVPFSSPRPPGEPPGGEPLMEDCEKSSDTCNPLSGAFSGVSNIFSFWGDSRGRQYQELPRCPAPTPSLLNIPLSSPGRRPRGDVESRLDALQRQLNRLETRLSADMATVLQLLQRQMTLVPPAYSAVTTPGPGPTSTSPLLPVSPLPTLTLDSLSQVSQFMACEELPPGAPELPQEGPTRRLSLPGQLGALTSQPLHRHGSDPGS

In order of rising “hERG current change (%, negative = inhibition) at 10uM” value:
1. Cc1ccc(S(=O)(=O)N2CCN(C3CCN(Cc4ccccc4)CC3)CC2)cc1.O=C(O)C(=O)O  -76.6%
2. O=S(=O)(c1ccc(Cl)cc1)N1CCC(O)(CN2CCN(Cc3ccccc3)CC2)CC1  -75.8%
3. COc1cccc(CN2CCN(C3CCN(c4ccccc4F)CC3)CC2CCO)c1 (centres unmarked)  -74.9%
4. CCOc1ccccc1CN1CCN(C2CCN(c3ccccc3F)CC2)CC1CCO (centres unmarked)  -71.6%
5. Cc1ccccc1OCCC(=O)N(CC(C)C)c1c(N)n(Cc2ccccc2)c(=O)[nH]c1=O  -64.4%
6. COCCCN(C(=O)CCOc1ccc(C(C)(C)C)cc1)c1c(N)n(Cc2ccccc2)c(=O)[nH]c1=O  -62.2%
7. COc1ccc(S(=O)(=O)N2CCN(C3CCN(Cc4ccccc4)CC3)CC2)cc1  -59.4%
8. CC(c1ccccc1)C1C(C#N)=C(N)OC2=C1C(=O)CC(C)(C)C2 (centres unmarked)  -56.9%
9. O=c1cc(CN2CCN(S(=O)(=O)c3ccccc3[N+](=O)[O-])CC2)nc2sccn12  -53.7%
10. CC(OC(=O)c1ccc(S(=O)(=O)NCc2ccco2)cc1)C(=O)Nc1ccc(Cl)cn1 (centres unmarked)  -39.8%
11. COc1ccc(S(=O)(=O)N2CCC(N3CCN(Cc4ccccc4)CC3)CC2)cc1.O=C(O)C(=O)O  -39.2%
12. O=C(NCc1ccc(F)cc1)C1CCCN(C(=O)Nc2ccccc2)C1 (centres unmarked)  -38.5%
13. CN1CCN(CC2(O)CCN(S(=O)(=O)c3ccc(Cl)cc3)CC2)CC1  -36%
14. O=c1cc(CN2CCN(S(=O)(=O)c3ccc4ccccc4c3)CC2)nc2sccn12  -25.2%
15. O=C(NCc1ccccc1)C1=C[C@@H](c2ccc3c(c2)OCO3)C[C@@H](OCc2ccc(CO)cc2)O1  -25%
16. CC(=O)Nc1ccccc1-c1nc2ccc(C(=O)N3CCN(c4cc(C)ccc4C)CC3)cc2[nH]c1=O  -23.5%
17. COCCCN(C(=O)CCOc1ccc(C)cc1)c1c(N)n(Cc2ccccc2)c(=O)[nH]c1=O  -20.2%
18. COc1ccc(S(=O)(=O)N2CCN(Cc3ccccc3)CC2)cc1  -19.5%
19. CCOC(=O)N1CCC(N2CCN(S(=O)(=O)c3ccc(C)cc3)CC2)CC1.O=C(O)C(=O)O  -19.1%
20. Cc1ccc(OC(C)C(=O)N2CCCc3ccccc32)cc1 (centres unmarked)  -16.3%
21. C=CCNC(=O)c1ccc2nc(-c3ccccc3)c(-c3ccccc3)nc2c1  -15.4%
22. CC1(C)CC(=O)C2=C(C1)OC(N)=C(C#N)C2c1ccccc1 (centres unmarked)  -14.4%
23. Cc1n[nH]c(C)c1Sc1ccccc1N=Cc1cc(Cl)cc([N+](=O)[O-])c1O  -10.9%
24. CCOC(=O)C1(Cc2cccc(Cl)c2)CCCN(C(=O)c2cc(C)on2)C1 (centres unmarked)  -9.8%
25. Cc1ccc(S(=O)(=O)N2CCN(Cc3ccccc3)CC2)cc1  -9.58%
26. Cc1ccccc1OCCC(=O)N(Cc1ccccc1)c1c(N)n(Cc2ccccc2)c(=O)[nH]c1=O  -7.3%
27. CCOC(=O)c1c(C)oc2cc(Cl)c(O)c(CN(C)C)c12  -6.79%
28. CC(c1ccccc1)C1C(C#N)=C(N)OC2=C1C(=O)CCC2 (centres unmarked)  -6.39%
29. COc1ccc(CNc2cccc(C)n2)c(O)c1  -3.24%
30. COCCCN(C(=O)CCOc1ccccc1C)c1c(N)n(Cc2ccccc2)c(=O)[nH]c1=O  -3.05%
31. O=c1cc(CN2CCN(S(=O)(=O)c3ccccc3)CC2)nc2sccn12  -2.25%
32. Cc1c(/C=C/C(=O)c2cccs2)cnn1C  -0.723%
33. COc1ccc(CNC(=O)Nc2ccc3c(c2)N(C)C(=O)CS3)cc1  -0.138%
34. Cc1cc(C)c(NC(=O)COC(=O)c2ccc([N+](=O)[O-])s2)c(C)c1  0.0437%
35. COc1ccccc1NS(=O)(=O)c1cc(NC(=O)c2[nH]c(C)c(C(C)=O)c2C)ccc1N1CCOCC1  0.128%
36. COc1ccc2nc(NC(=O)CSCc3c(C)noc3C)sc2c1  1.24%
37. Cc1cc(NC(=O)CSc2nnc(Cn3c(=O)sc4ccccc43)n2-c2ccccc2C)no1  2.54%
38. COc1ccc(C(=O)/C=C/c2cn(CC(O)CN3CCOCC3)c3ccccc23)cc1 (centres unmarked)  3.55%
39. N#CCSc1nnc(C2CCCCC2)n1-c1ccccc1  4.45%
40. CCC(C)[C@H](NC(=O)N1CCCCCC1)C(=O)OC (some centres unmarked)  5.25%
41. O=C(Cn1nc(-c2ccccc2)nc1-c1ccccc1)OC1CCCCC1  7.88%
42. COc1cc(CN2CCN(C3CCC3)CC2CCO)cc(OC)c1 (centres unmarked)  8.54%
43. CCOc1ccccc1CN1CCN(C2CCOCC2)CC1CCO (centres unmarked)  9.47%
44. COc1ccc(CN2CCN(C3CCC3)CC2CCO)c(F)c1 (centres unmarked)  9.71%
45. Cc1ccc(CNC(=S)NC2CCC(C(C)(C)C)CC2)cc1 (centres unmarked)  10.8%
46. O=S(=O)(c1ccccc1)N1CCC(O)(CN2CCN(c3ccccc3)CC2)CC1  12.2%
47. CCC(NC(=O)C1CCC1)c1ccccc1 (centres unmarked)  12.6%
48. O=C(CSc1nc(-c2ccccc2)cc(=O)[nH]1)Nc1ccccc1  18%
49. CC(C)C[C@@]12C(=O)N(c3cccc(Cl)c3)C(=O)N1[C@H](c1ccc(Br)cc1)[C@@H]1C(=O)N(C(C)(C)C)C(=O)[C@@H]12  22.7%
50. CCOc1ccccc1CN1CCN(C2CCC2)CC1CCO (centres unmarked)  27.4%
51. COc1ccc(CNC(=O)COC(=O)c2ccco2)cc1  28.3%
52. CCCN(C(=O)CCOc1ccc(C(C)(C)C)cc1)c1c(N)n(Cc2ccccc2)c(=O)[nH]c1=O  29.7%
53. CN(c1ccccc1)c1ccc(/C=C(\CCC(=O)O)c2nc3ccccc3s2)cc1[N+](=O)[O-]  44.6%
